Compound activity: PubChem, National Center for Advancing Translational Sciences (NCATS)
Only some compounds are listed: those with a hit (about 9.3% of all), similar ones and a draw of the others.
Vaccinia mCherry – qHTS for Stage-Specific Inhibitors of Vaccinia Orthopoxvirus: mCherry Reporter Primary qHTS; Vaccinia virus mCherry reporter infection, fluorescence; Potency, µM (highest dose often 36.5 µM), usual class: inhibitors; 310,000 compounds, 0.63% hits; AID 720579, 2013; calls by dose curve; tested in A549 cells; note: nearly all actives have a fitted effect of over 35% in size
FMDV antiviral – High Throughput Screening for Foot and Mouth Disease Virus Antivirals; FMDV antiviral cell-based qHTS; Potency, µM (highest dose often 57.9 µM), usual class: inhibitors; 410,000 compounds, 1.2% hits; calls by dose curve; tested in HEK293T cells; note: read-out not given here; nearly all actives have a fitted effect of over 45% in size
VACV Venus inh – qHTS for Stage-Specific Inhibitors of Vaccinia Orthopoxvirus: Venus Reporter Primary qHTS | Vaccinia virus Venus reporter expression, fluorescence | Potency, µM (highest dose often 36.5 µM), most hits filed as inhibitors | 330,000 compounds, 0.46% hits | AID 720580, 2013; calls by dose curve; tested in A549 cells; note: nearly all actives have a fitted effect of over 30% in size
HCV inh – qHTS Assay for Inhibitors of Hepatitis C Virus (HCV) | 340,000 compounds, 3.4% hits | AID 651820, 2012 | Potency, µM (top dose mostly 41.8 µM), usual class: inhibitors | Huh7.5.1 HCVcc-Cre infection, luciferase reporter, 44 h
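Seed cells (1,000/well) for 4 h; treat with compound and infect with HCVcc-Cre, moi about 0.5. Incubate 44 h, then detect luciferase activity.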
Sm TGR block – qHTS Assay for the Inhibitors of Schistosoma Mansoni Peroxiredoxins; AID 485364, 2010; purified TGR, DTNB reduction, TNB absorbance 405 nm; 360,000 compounds, 3% hits; Potency, µM (top dose mostly 114 µM), usual class: inhibitors; note: nearly all actives have a fitted effect of over 60% in size
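First, TGR (20 nM dispensed) and NADPH were mixed with compound. Second, a 15 min room-temperature incubation followed. Third, further NADPH and then DTNB were added to start the reaction. Finally, TNB absorbance was monitored kinetically.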
HCMV antiviral – qHTS Assay for inhibitors of the human cytomegalovirus (HCMV). AID 1259415, 2018. HFF cells, HCMV-luciferase reporter, 72 h; hits give low values. 410,000 compounds, 4.5% hits. activity change, negative = inhibition, % at 57.5 µM; in the data active = activity change below about -60%; inconclusive = no clear call, values can overlap the other calls; inactive = above about -39%
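Screen run at 2 compound doses on HFFs infected with reporter HCMV, MOI 1 PFU/cell. Luciferase activity from cell lysates at 72 h post infection gave inhibition relative to buffer-only and Salinomycin wells.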
Large screens that a line does not name were inactive; ! = not active in a repeat. Unless noted, calls come from the whole dose curve; as a rule, active = well fitted curve in the direction sought with a large enough effect; inconclusive = small, poorly fitted or top-dose-only effect, or another doubt; inactive = no such curve, though single readings can be large; an effect the other way counts as inactive or inconclusive.

Cc1cccc(-n2c(C)nc3ccccc3c2=O)c1C	HCMV antiviral -76
CC(C)c1ccc(S(=O)(=O)/N=C2/C=CC(=O)c3ccccc32)cc1	Sm TGR block 8.91µM (no result: Vaccinia mCherry, FMDV antiviral, VACV Venus inh, HCV inh, HCMV antiviral)
COC(=O)CC1Oc2ccccc2-n2cc(-c3ccc(C)cc3)nc21 (centres undefined)	none (no result: HCV inh)
COc1ccc(NC(=O)c2c(C)nn(Cc3ccccc3)c2Cl)cc1S(=O)(=O)N1CCOCC1	FMDV antiviral inconclusive, HCV inh inconclusive, HCMV antiviral -72 (no result: Vaccinia mCherry, VACV Venus inh)
CCN(CC)CCNC(=O)c1ccc(NC(=O)c2cn(-c3ccccc3)nc2-c2cccs2)cc1	HCV inh 11µM, HCMV antiviral -98 (no result: Vaccinia mCherry, VACV Venus inh)
CN1C(=O)/C(=C\c2ccc(N3CCCCC3)o2)C(=O)NC1=S	Sm TGR block inconclusive
COc1ccc(-c2nc(CS(=O)(=O)CC(=O)NCCc3cc(OC)ccc3OC)c(C)o2)cc1	HCV inh inconclusive, HCMV antiviral -71.2 (no result: Vaccinia mCherry, VACV Venus inh)
O=C1N/C(=C/c2ccc(N3CCOCC3)o2)C(=O)N1c1ccccc1	FMDV antiviral inconclusive, HCV inh inconclusive, Sm TGR block 8.9µM
CC1=C(c2ccc(Cl)cc2)S(=O)(=O)N=C1N1CCC(C(=O)NCc2ccccc2F)CC1	none (no result: HCV inh)
CC1(c2ccccc2Cl)NC(=O)N(CC(=O)N2CCc3ccccc3C2)C1=O (centres undefined)	none
COC(=O)C1=C(O)/C(=C\c2ccc(CNC(=O)C(=O)Nc3ccc(C)c(C)c3)o2)N=C1C	Sm TGR block 32µM (no result: Vaccinia mCherry)
N#Cc1nc(-c2cccc3ccccc23)oc1NCC1CCCO1 (centres undefined)	HCV inh inconclusive, HCMV antiviral -67
c1ccc(COCC2CCNCC2)cc1	none
COC(=O)C1=C(C)N(Cc2ccccc2)C(=NCc2cccc(C(F)(F)F)c2)N[C@H]1c1cccc(F)c1	Vaccinia mCherry inconclusive, FMDV antiviral 40µM, VACV Venus inh 13µM, HCV inh inconclusive, HCMV antiviral -98
CC1CCN(c2c(NCc3ccc(C(=O)N(C)C4CCCCC4)cc3)c(=O)c2=O)CC1	none (no result: Vaccinia mCherry, VACV Venus inh)
CC1=C(\C=C/C(C)=C/C=C\C(C)=C\C(=O)O)C(C)(C)CCC1	FMDV antiviral inconclusive (no result: HCV inh, Sm TGR block, HCMV antiviral)
O=C(NCCN1CCCCC1)/C(=N\O)c1ccccc1	none
N#Cc1nc(-c2ccccc2)oc1NCC1CCCO1 (centres undefined)	none
Cc1ccc(/C=N/NC(=O)CN(Cc2ccccc2)S(=O)(=O)c2ccc3c(c2)OCCO3)cc1	HCV inh inconclusive
CCCCNC(=O)c1ccc(CNc2c(N3CCC(C(=O)OCC)CC3)c(=O)c2=O)cc1	HCV inh inconclusive, HCMV antiviral -61.2!
CC(C)NS(=O)(=O)c1ccc(OCC(=O)N2CCCC2)cc1	none (no result: FMDV antiviral)
CSc1ccccc1NC(=O)CSc1nnnn1-c1ccccc1SC	HCV inh inconclusive
COc1ccc2cc(/C=C3\SC(=S)NC3=O)c(N3CCOCC3)nc2c1	FMDV antiviral 28µM, HCV inh inconclusive, HCMV antiviral -88
Cn1ncc2c(Nc3ccc(Cl)cc3)ncnc21	HCMV antiviral active (no result: Vaccinia mCherry, VACV Venus inh)
Cn1nnnc1SCC(=O)Nc1nn(-c2ccccc2)nc1C(N)=O	none
COc1ccc(-c2nsc3c(N4CCCCC4)ncnc23)cc1	FMDV antiviral inconclusive, HCMV antiviral -83 (no result: Vaccinia mCherry, VACV Venus inh)
Cc1ccc(CNc2c(C)c(C)nc3nncn23)cc1	Vaccinia mCherry inconclusive, FMDV antiviral inconclusive (no result: HCV inh)
O=C1c2cccc3cccc(c23)C(=O)N1OS(=O)(=O)c1ccccc1	none (no result: Vaccinia mCherry)
Cc1cccc(N2C(=O)CSC23C(=O)N(Cc2cccc(C(F)(F)F)c2)c2ccccc23)c1 (centres undefined)	FMDV antiviral inconclusive, HCMV antiviral -69.7 (no result: HCV inh)
Cc1cc2c(c(=O)n1-c1ccccc1)C1O[C@](c3ccsc3)(Cc3cc(C#N)ccc31)O2	none (no result: Vaccinia mCherry, FMDV antiviral, VACV Venus inh, HCV inh, HCMV antiviral)
CSc1nc(-c2ccc(C)cc2)nc(C(Cl)Cl)n1	HCV inh 3.16µM (no result: Vaccinia mCherry, VACV Venus inh, HCMV antiviral)
CC(=O)c1ccc(NC(=O)Nc2ccc3snnc3c2)cc1	none (no result: HCV inh)
COc1cccc(CN2CCN(C(=O)c3ccco3)CC2)c1OC	none (no result: Vaccinia mCherry, Sm TGR block)
